# Results published in PubChem BioAssay (NCI).
# About 79,000 compounds went through this panel and 15% of them were active in at least one assay; those are over-represented in the sample as a whole. A number with no mark means an inactive call. Activity calls are given as the source filed them. No stated cut-off is given here; in the data, active means growth inhibition above about 70%; inactive means the rest.
# Tests used:
# [1] = NCI Yeast Anticancer Drug Screen. Data for the rad50 strain (AID 155);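 further: 0% = growth of vehicle-only cultures of the same strain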; settings: S. cerevisiae rad50 strain growth inhibition, hits give high values
# Method in brief: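 Compounds were tested on a yeast strain with an engineered DNA damage repair alteration; the reported value is growth inhibition normalised to vehicle treatment.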
# [2] = NCI Yeast Anticancer Drug Screen. Data for the mec2-1 strain (AID 157); settings: S. cerevisiae mec2-1 strain, hits give high values
# Method in brief: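 Vehicle-treated cultures served as reference for growth inhibition of compound-exposed mec2-1 yeast.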
# [3] = NCI Yeast Anticancer Drug Screen. Data for the sgs1 mgt1 strain (AID 161);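 further: 0% = growth of cultures given vehicle only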; settings: S. cerevisiae sgs1 mgt1 strain, hits give high values
# Method in brief: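 Genetically altered yeast, compound exposure, growth inhibition relative to vehicle.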
# [4] = NCI Yeast Anticancer Drug Screen. Data for the cln2 rad14 strain (AID 165);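 further: 0% = growth equal to vehicle treated cultures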; settings: S. cerevisiae cln2 rad14 strain, hits give high values
# Method in brief: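 Each compound was tested on cln2 rad14 yeast. Inhibition of growth was calculated against vehicle-exposed controls.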
# [5] = NCI Yeast Anticancer Drug Screen. Data for the bub3 strain (AID 167); settings: S. cerevisiae bub3 mutant strain, hits give high values
# Method in brief: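 Growth of a checkpoint-deficient yeast mutant is measured after compound exposure. Values represent inhibition relative to vehicle.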
# [6] = NCI Yeast Anticancer Drug Screen. Data for the mlh1 rad18 strain (AID 175); settings: S. cerevisiae mlh1 rad18 strain growth inhibition, hits give high values
# Method in brief: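 Vehicle-treated cultures served as the reference for growth inhibition in a yeast strain carrying DNA damage repair alterations exposed to each compound.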
# [7] = at 5.0 µM (retest, dose inferred, filed as 0.5)
# [8] = at 50.0 µM (retest, dose inferred, filed as 5.0)
Compound,"growth inhibition [1, 7]","growth inhibition [1, 8]",growth inhibition ([1]; at 50.0 µM),"growth inhibition [2, 7]","growth inhibition [2, 8]",growth inhibition ([2]; at 50.0 µM),"growth inhibition [3, 7]","growth inhibition [3, 8]",growth inhibition ([3]; at 50.0 µM),"growth inhibition [4, 7]","growth inhibition [4, 8]",growth inhibition ([4]; at 50.0 µM),"growth inhibition [5, 7]","growth inhibition [5, 8]",growth inhibition ([5]; at 50.0 µM),"growth inhibition [6, 7]","growth inhibition [6, 8]",growth inhibition ([6]; at 50.0 µM)
Clc1cccc2c(-c3ccccc3)c3cccc(Cl)c3cc12,4%,45%,58.8%,3%,50%,39.6%,8%,35%,42.2%,6%,54%,50.9%,-2%,51%,36.2%,1%,68%,91.4% (active)
O=C(NNc1ccccc1)c1ccc([N+](=O)[O-])cc1,31%,95% (active),99% (active),10%,96% (active),99.2% (active),34%,97% (active),99% (active),20%,96% (active),92% (active),25%,96% (active),99.6% (active),32%,97% (active),98.7% (active)
CCN(CC)CCCCSc1ccc([N+](=O)[O-])cc1[N+](=O)[O-],27%,45%,77.6% (active),32%,36%,45.4%,32%,68%,72.8% (active),43%,43%,59.3%,30%,47%,65.8%,23%,44%,71.9% (active)
CCCC(/C=N/N=C(N)N)=N\N=C(N)N,-24%,-8%,-24.1%,-11%,4%,-8.95%,-1%,-30%,-14.3%,10%,0%,-33.1%,-12%,-2%,-8.95%,4%,-1%,-10.6%
O=S(=O)(Nc1ccc(-c2ccc(Cl)cc2)cc1)c1ccccc1,68%,97% (active),92.5% (active),58%,99% (active),93.2% (active),75% (active),-21%,97.8% (active),19%,90% (active),92.3% (active),38%,98% (active),95.8% (active),95% (active),98% (active),95% (active)
CC(=O)C1C(=O)C=C(C)OC1=O (centres undefined),4%,21%,40.5%,8%,18%,29.1%,1%,18%,-0.75%,7%,13%,3.7%,0%,2%,28.9%,4%,23%,70.7% (active)
COC(=O)C(Sc1ccc(Cl)cc1)C1SC(=S)N(C)C1=O (centres undefined),34%,99% (active),62%,19%,99% (active),41.5%,21%,99% (active),65.9%,27%,99% (active),37.2%,15%,99% (active),84.8% (active),38%,98% (active),58%
C1CCC2[N-]CC3CCCCC3[N-]CC3CCCCC3[N-]CC3CCCCC3[N-]CC2C1.[Cl][Fe]([Cl])([Cl])[Cl].[Fe+6] (centres undefined),41%,97% (active),96.3% (active),10%,98% (active),98.5% (active),25%,98% (active),98.5% (active),0%,96% (active),96.8% (active),-3%,97% (active),97.5% (active),26%,98% (active),97.7% (active)
COc1ccc(S)cc1,0%,72% (active),78.9% (active),3%,51%,39.7%,0%,89% (active),94% (active),-3%,80% (active),69.5%,0%,62%,76.5% (active),2%,86% (active),83.8% (active)
NC(=O)C1(Br)C=[N+](Cc2ccccc2)CCC1 (centres undefined),0%,-2%,29.2%,3%,-3%,11.9%,-3%,-4%,11.8%,-2%,-3%,13.9%,-2%,-6%,-3.4%,2%,1%,24.4%
Cn1c2c(c3nc(N)nc(N)c3c1=O)CCc1ccccc1-2,6%,21%,72.8% (active),0%,31%,26.3%,8%,39%,69.5%,-2%,37%,42.8%,-1%,39%,68.5%,0%,36%,44.4%
C=CCNc1nc2c(s1)C(=O)c1ccccc1C2=O,95% (active),98% (active),90.8% (active),99% (active),99% (active),93.3% (active),100% (active),99% (active),93.9% (active),76% (active),99% (active),91.8% (active),99% (active),99% (active),91.9% (active),98% (active),98% (active),88% (active)
C[n+]1c(-c2ccc(/C=N\NC(=O)c3cccc(C(=O)N/N=C/c4ccc(-c5cn6ccccc6[n+]5C)cc4)c3)cc2)cn2ccccc21,-14%,99% (active),98% (active),27%,99% (active),98.5% (active),0%,99% (active),98.2% (active),-4%,99% (active),97.7% (active),15%,99% (active),98% (active),-14%,99% (active),98.5% (active)
